Results published in PubChem BioAssay (NCI).
The panel holds about 83,000 compounds, 20% with a hit somewhere; the sample as a whole holds those more often.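 Single-dose data. Exposure time 48 hours. Values below 10 considered active.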 Unmarked numbers belong to inactive results. The source made the active and inactive calls.

Tests used:
Assay in all cases: NCI-60 one-dose screen, 48 h (100 = growth as untreated, 0 = no growth, -100 = all killed)
Details in all cases: 10 µM unless noted
T-47D breast = test system: T-47D breast
BT-549 breast = test system: BT-549 breast
MDA-MB-435 melanoma = test system: MDA-MB-435 melanoma
SW-620 colon = test system: SW-620 colon
MCF7 breast = test system: MCF7 breast
HCT-116 colon = test system: HCT-116 colon
HCC-2998 colon = test system: HCC-2998 colon
KM12 colon = test system: KM12 colon

Row | SMILES | growth (T-47D breast) | growth (BT-549 breast) | growth (MDA-MB-435 melanoma) | growth (SW-620 colon) | growth (MCF7 breast) | growth (HCT-116 colon) | growth (HCC-2998 colon) | growth (KM12 colon)
1 | CSc1nn2c(-c3cc4cc(Br)ccc4oc3=O)ccnc2c1C#N | 99.7% | 105% | 101% | 103% | 94.9% | 94.3% | 102% | 107%
2 | CS(=O)(=O)Nc1cc(-c2ccc3ncnc(Nc4cccc(Cl)c4)c3c2)cnc1Cl | -22.9% (active) | -15.5% (active) | 8.58% (active) | 11.5% | 5.3% (active) | -26.9% (active) | 2.63% (active) | 5.4% (active)
3 | CO[C@]12C=C/C(=C(/C(=O)OCc3cccnc3)C(=O)CCCCCCCC[C@]3(OC)C=C/C(=C(/C(=O)OCc4cccnc4)C(=O)CCCCCCCC1)O3)O2 | -17.2% (active) | -67.8% (active) | -42.4% (active) | -33.3% (active) | -56.3% (active) | -86% (active) | -90.6% (active) | -86.5% (active)
4 | COc1ccc(CNc2ccc3nc(CCC4CCCCC4)[nH]c3c2)cc1 | 41% | 96.7% | 80.9% | 75% | 68.4% | 50.7% | 30.8% | 79.8%
5 | COc1ccc(CNc2c3ccccc3nc3ccccc23)cc1OC | 25.8% | 42.1% | 29.4% | 16% | 0.674% (active) | 12.2% | 30.1% | 31.6%
6 | Cc1cc2c(C(C)C)c(O)c(O)c(/C=N/O)c2c(O)c1-c1c(C)cc2c(C(C)C)c(O)c(O)c(/C=N/O)c2c1O | 10.2% | 23.8% | 37.4% | 23.2% | 15.3% | 18% | 16.1% | 26%
7 | C#CCOc1ccc(C2=NN(CCCC)C3N=C(Cl)c4ncn(CCCC)c4N23)cc1OCC#C (stereo not drawn) | 69.6% | 90.6% | 86.7% | 88.7% | 81.8% | 83.1% | 107% | 88.3%
8 | COc1cc(/C=N/NC(=O)c2ccc3nc(-c4ccc(Cl)cc4)[nH]c3c2)cc(OC)c1OC | 15.9% | 70.7% | 64% | 78.7% | 12.1% | 36.2% | 80% | 61.8%
9 | Clc1ccc2c(NCCCn3cnc4c(N5CCCC5)nc(Cl)nc43)ccnc2c1 | 85.6% | 97.7% | 101% | 103% | 91.9% | 93.4% | 108% | 98.1%
10 | O=C(O)/C=C\C(=O)Nc1ccc2c(c1)Cc1cc(F)ccc1-2 | 84.6% | 111% | 102% | 110% | 93.3% | 92.1% | 97.6% | 101%
11 | COc1cc(C)cc(-c2c(-c3cc(N4CC(O)C4)nc(-c4cccnc4)n3)cnn2C)c1 | 62.6% | 89.7% | 92% | 101% | 87.6% | 96.1% | 92.8% | 84.7%
12 | O=C1OCC2=C1C(c1cccc(F)c1)c1cc3c(cc1N2CCO)CCC3 (stereo not drawn) | 52.6% | 39.5% | -36.9% (active) | 26.3% | 19.7% | 10.5% | 7.85% (active) | 13.4%
13 | O=C(/C=C/c1ccco1)c1ccc(Nc2ccnc3cc(Cl)ccc23)cc1 | 83.7% | 88.5% | 92.5% | 86.3% | 56.1% | 33.7% | 60.7% | 80.2%
14 | CN1C(=O)N(C)C2C1NN=c1s/c(=C\c3ccc(F)cc3)c(=O)n12 (stereo not drawn) | 13.3% | 44.2% | -19% (active) | 10.2% | 4.25% (active) | 4.86% (active) | 57.8% | 18.9%
15 | COc1nc2ccccc2cc1/C=[N+](\[O-])c1ccccc1 | 58.9% | 86.7% | 42.2% | 28.4% | 28.6% | 10.2% | 105% | 84%
16 | CNC(=O)c1cc(Oc2ccc3nc(NC(=O)NC(C)C)sc3c2)ccn1 | 64.3% | 86.5% | 0.517% (active) | 53.2% | 53.9% | 57.7% | 79.3% | 39.3%

Row | SMILES | growth (T-47D breast) | growth (BT-549 breast) | growth (MDA-MB-435 melanoma) | growth (SW-620 colon) | growth (MCF7 breast) | growth (HCT-116 colon) | growth (HCC-2998 colon) | growth (KM12 colon)
17 | CC1=NC(=S)NC(c2ccccc2)/C1=C1/CC(c2ccccc2O)NN1 (stereo not drawn) | 100% | 99.6% | 103% | 100% | 102% | 99.6% | 113% | 104%
18 | CCOC(=O)/C(=C\c1ccccc1Cl)P(=O)(OCC)OCC | 39.5% | 57.6% | 45.1% | 46.6% | 17.8% | 44.2% | 94.5% | 52.9%
19 | COc1cc(/C=C/c2cc(/C=C/c3ccc(O)c(OC)c3)n(C(=O)Nc3ccc(C)cc3C)n2)ccc1O | -22.5% (active) | -33.8% (active) | -40.9% (active) | -10.9% (active) | -3.78% (active) | 1.48% (active) | 4.28% (active) | -9.35% (active)
20 | O=C(Nc1ncc(Cc2ccccc2Cl)s1)c1ccc2c(c1)OCCO2 | 33.9% | 18.7% | -19.5% (active) | 31.9% | 12.4% | 7.38% (active) | 19.6% | 6.53% (active)
21 | COc1cccc2cc(N(C)c3nc(C)nc4c3CCC4)ccc12 | 50.7% | 1.76% (active) | -3.22% (active) | 19.7% | 15.1% | -14.2% (active) | 17.5% | 0.0953% (active)
22 | CCCCCCCC/C=C\CCCCCCCCOc1ccc(CC(=O)NCC[N+]2(C)CCCC2)cc1 | 77.2% | 73.6% | 77.2% | 54.5% | 57.1% | 53.2% | 37.2% | 27.5%
23 | O=C(OCc1ccc2c(Br)cc(Br)c(O)c2n1)N1CCN(C(=O)c2cc3ccccc3[nH]2)CC1 | 27.9% | 56% | 43.9% | 25.3% | 29.5% | 22.4% | 53.1% | 29.5%
24 | CCOC(=O)c1ccc2c(c1)c1c(C)c3cnccc3c(C)c1n2C | -23.1% (active) | -54% (active) | -65.8% (active) | -7.3% (active) | -28.9% (active) | -85.2% (active) | -70.7% (active) | -7.02% (active)
25 | Cc1cc(N2CCOCC2)nc(N(CCCNc2ccnc3cc(Cl)ccc23)Cc2ccc3c(c2)OCO3)n1 | -45.9% (active) | -38.3% (active) | -45.1% (active) | -3.78% (active) | 3.11% (active) | -76.9% (active) | -58.2% (active) | 0.0851% (active)
26 | Cc1ccc(Nc2nc(N)nc(N)c2N=O)cc1Cl | 5.56% (active) | 98.7% | 89.1% | 95% | 36.4% | 78.2% | 86% | 80.6%
27 | O=C(Oc1ccccc1)c1cc(O)c(O)c(O)c1 | 59.7% | 65.1% | 53.3% | 62.7% | 79.3% | 58.8% | 68.5% | 74.7%
28 | COc1cc(CNC(=O)CCCC/C=C/C(C)C)ccc1OCc1cn(-c2ccc(C(F)(F)F)cc2)nn1 | 70.2% | 84.5% | 107% | 41.3% | 75.2% | 2.97% (active) | 94.8% | 81.2%
29 | Cc1ccc(-c2nn(CC(=O)N3CCOCC3)c(N)c2C#N)cc1 | 105% | 98.7% | 99.2% | 104% | 92.5% | 101% | 102% | 108%
30 | C=C1/C(=C\C=C2/CCC[C@]3(C)[C@@H]([C@H](C)CCCC(C)(C)O)CC[C@@H]23)C[C@@H](OC(=O)CBr)C[C@@H]1O | 81.7% | -58.1% (active) | 90.4% | 70.7% | 34.9% | 80.9% | 107% | 57.9%
31 | N#CC1=C(N)Oc2c(ccc3cccnc23)C1c1ccccc1 (stereo not drawn) | 50.4% | 51.8% | -47.4% (active) | 29% | 24.6% | 22.2% | 50.4% | 25.2%
